# Laboratory results as given in publication PMC7862700, “An all-to-all approach to the identification of sequence-specific readers for epigenetic DNA modifications on cytosine”.
# Tests used:
# Assay in all cases: DAPPL (digital affinity profiling via proximity ligation, sequencing); 10 mM Tris-HCl pH 7.5, 50 mM NaCl, 1 mM DTT, 4% glycerol, room temperature, 30 min; GST-TFs on glutathione beads, 16-mer random dsDNA library, 0.1% formaldehyde crosslink after washing; high values mean tight binding
# FLI1 = target: T1, FLI1 (Homo sapiens, UniProt Q01543 1-452); conditions: protein: recombinant; tags: N-terminal GST; dsDNA, one strand shown
# T1 sequence: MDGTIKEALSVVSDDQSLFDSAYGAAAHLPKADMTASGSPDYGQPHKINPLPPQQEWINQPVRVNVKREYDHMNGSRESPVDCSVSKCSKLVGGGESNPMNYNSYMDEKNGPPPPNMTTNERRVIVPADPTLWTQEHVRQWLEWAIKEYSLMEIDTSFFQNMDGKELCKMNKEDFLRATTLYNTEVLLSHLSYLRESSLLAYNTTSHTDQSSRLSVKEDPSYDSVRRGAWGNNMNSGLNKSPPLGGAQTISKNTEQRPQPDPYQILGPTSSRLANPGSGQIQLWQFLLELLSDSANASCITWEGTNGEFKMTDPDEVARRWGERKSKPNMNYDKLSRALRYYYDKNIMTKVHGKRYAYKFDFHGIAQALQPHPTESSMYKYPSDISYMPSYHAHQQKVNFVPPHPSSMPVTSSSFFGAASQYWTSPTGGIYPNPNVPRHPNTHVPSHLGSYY
# Outline: (§1)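 Pools of DNA-barcoded human transcription factors, expressed in yeast as GST fusions on glutathione beads and combined with a tag-only sample, were incubated with 200 nmole of a 16-mer random double-stranded DNA library. Incubation took 30 min at room temperature in Tris/NaCl/DTT/glycerol buffer and was followed by washing, 0.1% formaldehyde crosslinking, proximity ligation (BsaI/T4 ligase, 1 h, 37 °C), PCR amplification and sequencing on an Illumina NextSeq500. Binding signal is the ratio of a hexamer's read frequency for a factor to its frequency for the tag-only sample.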
# ELK1 = target: T2, ELK1 (Homo sapiens, UniProt P19419 1-428); conditions: protein: recombinant; tags: N-terminal GST; dsDNA, one strand shown
# T2 sequence: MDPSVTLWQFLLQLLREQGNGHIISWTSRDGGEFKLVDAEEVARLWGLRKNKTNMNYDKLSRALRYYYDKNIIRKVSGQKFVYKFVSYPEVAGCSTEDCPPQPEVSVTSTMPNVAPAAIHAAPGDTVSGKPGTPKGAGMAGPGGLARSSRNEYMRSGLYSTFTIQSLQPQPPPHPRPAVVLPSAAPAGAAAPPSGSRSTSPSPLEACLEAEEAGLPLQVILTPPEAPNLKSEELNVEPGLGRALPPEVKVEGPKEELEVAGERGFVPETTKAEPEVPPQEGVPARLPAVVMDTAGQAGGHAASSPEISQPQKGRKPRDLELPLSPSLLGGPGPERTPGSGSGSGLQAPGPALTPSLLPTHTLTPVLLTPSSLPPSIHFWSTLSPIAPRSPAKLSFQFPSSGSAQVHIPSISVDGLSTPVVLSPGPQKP
# Outline: as §1
# GABPA = target: T3, GABPA (Homo sapiens, UniProt Q06546 1-454); conditions: protein: recombinant; tags: N-terminal GST; dsDNA, one strand shown
# T3 sequence: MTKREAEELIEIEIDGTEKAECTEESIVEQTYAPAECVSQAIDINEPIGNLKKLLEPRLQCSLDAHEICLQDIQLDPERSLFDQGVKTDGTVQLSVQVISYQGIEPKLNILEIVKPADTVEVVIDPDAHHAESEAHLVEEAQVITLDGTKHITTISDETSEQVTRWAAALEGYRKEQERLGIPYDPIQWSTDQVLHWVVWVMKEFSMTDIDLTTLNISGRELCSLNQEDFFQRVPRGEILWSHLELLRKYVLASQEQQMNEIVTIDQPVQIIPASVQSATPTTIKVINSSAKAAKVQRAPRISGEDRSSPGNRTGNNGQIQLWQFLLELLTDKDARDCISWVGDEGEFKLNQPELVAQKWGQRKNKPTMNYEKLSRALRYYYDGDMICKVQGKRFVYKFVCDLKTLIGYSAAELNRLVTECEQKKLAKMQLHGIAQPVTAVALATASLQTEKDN
# Outline: as §1
# ERG = target: T4, ERG (Homo sapiens, UniProt P11308 1-479); conditions: protein: recombinant; tags: N-terminal GST; dsDNA, one strand shown
# T4 sequence: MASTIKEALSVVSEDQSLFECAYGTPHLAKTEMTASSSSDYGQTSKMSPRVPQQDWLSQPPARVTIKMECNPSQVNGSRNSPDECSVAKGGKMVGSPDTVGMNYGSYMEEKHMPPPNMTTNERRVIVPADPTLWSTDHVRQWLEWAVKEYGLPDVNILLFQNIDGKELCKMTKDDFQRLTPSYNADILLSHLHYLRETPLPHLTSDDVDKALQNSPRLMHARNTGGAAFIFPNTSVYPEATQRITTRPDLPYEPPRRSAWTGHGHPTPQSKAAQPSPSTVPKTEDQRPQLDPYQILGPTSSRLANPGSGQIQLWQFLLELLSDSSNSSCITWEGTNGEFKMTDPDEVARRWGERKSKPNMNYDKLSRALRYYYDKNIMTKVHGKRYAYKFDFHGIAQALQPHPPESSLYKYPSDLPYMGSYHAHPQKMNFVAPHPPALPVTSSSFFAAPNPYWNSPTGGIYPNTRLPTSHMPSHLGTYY
# Outline: as §1
# ELF1 = ELF1 (Homo sapiens, UniProt P32519 1-619); conditions: protein: recombinant; tags: N-terminal GST; dsDNA, one strand shown
# Outline: as §1
# EHF = target: T5, EHF (Homo sapiens, UniProt Q9NZC4 1-300); conditions: protein: recombinant; tags: N-terminal GST; dsDNA, one strand shown
# T5 sequence: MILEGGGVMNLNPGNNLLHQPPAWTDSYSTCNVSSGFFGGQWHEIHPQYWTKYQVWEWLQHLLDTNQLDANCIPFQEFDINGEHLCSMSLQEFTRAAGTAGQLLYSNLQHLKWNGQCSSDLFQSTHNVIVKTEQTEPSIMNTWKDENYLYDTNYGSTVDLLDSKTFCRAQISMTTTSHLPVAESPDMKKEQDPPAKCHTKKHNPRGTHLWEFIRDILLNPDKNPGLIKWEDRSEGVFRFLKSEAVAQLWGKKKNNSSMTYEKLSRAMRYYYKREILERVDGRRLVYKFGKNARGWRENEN
# Outline: as §1
# SPI1 = SPI1 (Homo sapiens, UniProt P17947 1-270); conditions: protein: recombinant; tags: N-terminal GST; dsDNA, one strand shown
# Outline: as §1
# SPIB = SPIB (Homo sapiens, UniProt Q01892 1-262); conditions: protein: recombinant; tags: N-terminal GST; dsDNA, one strand shown
# Outline: as §1
# ELK3 = target: T6, ELK3 (Homo sapiens, UniProt P41970 1-407); conditions: protein: recombinant; tags: N-terminal GST; dsDNA, one strand shown
# T6 sequence: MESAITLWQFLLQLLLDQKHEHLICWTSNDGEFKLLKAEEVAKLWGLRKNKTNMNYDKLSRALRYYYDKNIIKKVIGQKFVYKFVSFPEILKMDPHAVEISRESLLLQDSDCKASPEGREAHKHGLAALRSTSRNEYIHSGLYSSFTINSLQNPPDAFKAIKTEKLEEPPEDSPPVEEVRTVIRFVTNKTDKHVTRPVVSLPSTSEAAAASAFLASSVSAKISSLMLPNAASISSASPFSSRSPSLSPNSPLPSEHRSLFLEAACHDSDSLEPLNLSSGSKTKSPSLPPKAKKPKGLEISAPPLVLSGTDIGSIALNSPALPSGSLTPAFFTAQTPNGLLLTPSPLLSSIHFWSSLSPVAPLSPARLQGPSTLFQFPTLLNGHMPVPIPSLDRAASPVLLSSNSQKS
# Outline: as §1
# FEV = target: T7, FEV (Homo sapiens, UniProt Q99581 1-238); conditions: protein: recombinant; tags: N-terminal GST; dsDNA, one strand shown
# T7 sequence: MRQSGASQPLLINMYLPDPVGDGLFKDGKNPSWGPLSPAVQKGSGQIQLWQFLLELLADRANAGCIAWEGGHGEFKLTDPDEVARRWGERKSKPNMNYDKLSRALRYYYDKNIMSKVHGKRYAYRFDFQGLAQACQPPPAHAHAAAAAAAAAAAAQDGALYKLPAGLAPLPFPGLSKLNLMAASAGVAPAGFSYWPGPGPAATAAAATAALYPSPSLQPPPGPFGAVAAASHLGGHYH
# Outline: as §1
# ETV5 = ETV5 (Homo sapiens, UniProt P41161 1-510); conditions: protein: recombinant; tags: N-terminal GST; dsDNA, one strand shown
# Outline: as §1
# HSF1 = HSF1 (Homo sapiens, UniProt Q00613 1-529); conditions: protein: recombinant; tags: N-terminal GST; chain copies: 3; dsDNA, one strand shown
# Outline: as §1
# SPIC = target: T8, SPIC (Homo sapiens, UniProt Q8N5J4 1-248); conditions: protein: recombinant; tags: N-terminal GST; dsDNA, one strand shown
# T8 sequence: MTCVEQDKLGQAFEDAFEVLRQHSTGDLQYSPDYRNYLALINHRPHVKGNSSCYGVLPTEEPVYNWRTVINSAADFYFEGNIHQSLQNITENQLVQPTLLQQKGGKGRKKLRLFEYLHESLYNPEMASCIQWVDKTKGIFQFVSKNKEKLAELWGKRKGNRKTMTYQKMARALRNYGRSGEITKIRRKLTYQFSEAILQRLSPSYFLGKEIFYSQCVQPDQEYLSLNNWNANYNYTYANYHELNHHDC
# Outline: as §1
# ELF4 = ELF4 (Homo sapiens, UniProt Q99607 1-663); conditions: protein: recombinant; tags: N-terminal GST; dsDNA, one strand shown
# Outline: as §1
# ELK4 = target: T9, ELK4 (Homo sapiens, UniProt P28324-2 1-405); conditions: protein: recombinant; tags: N-terminal GST; dsDNA, one strand shown
# T9 sequence: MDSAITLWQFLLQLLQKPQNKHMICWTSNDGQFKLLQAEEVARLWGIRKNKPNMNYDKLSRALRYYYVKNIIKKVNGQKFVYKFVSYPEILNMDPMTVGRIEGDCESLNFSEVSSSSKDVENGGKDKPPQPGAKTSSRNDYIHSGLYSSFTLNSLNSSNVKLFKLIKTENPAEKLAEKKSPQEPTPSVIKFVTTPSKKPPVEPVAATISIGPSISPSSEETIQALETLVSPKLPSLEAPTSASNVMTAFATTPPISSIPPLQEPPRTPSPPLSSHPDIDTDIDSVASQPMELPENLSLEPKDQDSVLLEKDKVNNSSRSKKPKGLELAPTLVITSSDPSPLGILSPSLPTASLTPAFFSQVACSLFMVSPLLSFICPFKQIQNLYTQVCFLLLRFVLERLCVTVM
# Outline: as §1
# ETV2 = target: T10, ETV2 (Homo sapiens, UniProt O00321 1-342); conditions: protein: recombinant; tags: N-terminal GST; dsDNA, one strand shown
# T10 sequence: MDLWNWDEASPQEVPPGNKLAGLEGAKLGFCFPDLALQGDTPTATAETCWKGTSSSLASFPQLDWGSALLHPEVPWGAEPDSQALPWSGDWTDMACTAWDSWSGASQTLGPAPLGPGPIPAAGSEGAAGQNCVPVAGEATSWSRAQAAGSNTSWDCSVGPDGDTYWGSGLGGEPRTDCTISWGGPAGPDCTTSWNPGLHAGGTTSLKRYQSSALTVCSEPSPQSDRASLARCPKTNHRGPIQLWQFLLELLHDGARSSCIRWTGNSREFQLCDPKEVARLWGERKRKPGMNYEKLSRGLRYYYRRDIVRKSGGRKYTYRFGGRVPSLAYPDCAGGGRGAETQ
# Outline: as §1
# ELF3 = target: T11, ELF3 (Homo sapiens, UniProt P78545 1-371); conditions: protein: recombinant; tags: N-terminal GST; dsDNA, one strand shown
# T11 sequence: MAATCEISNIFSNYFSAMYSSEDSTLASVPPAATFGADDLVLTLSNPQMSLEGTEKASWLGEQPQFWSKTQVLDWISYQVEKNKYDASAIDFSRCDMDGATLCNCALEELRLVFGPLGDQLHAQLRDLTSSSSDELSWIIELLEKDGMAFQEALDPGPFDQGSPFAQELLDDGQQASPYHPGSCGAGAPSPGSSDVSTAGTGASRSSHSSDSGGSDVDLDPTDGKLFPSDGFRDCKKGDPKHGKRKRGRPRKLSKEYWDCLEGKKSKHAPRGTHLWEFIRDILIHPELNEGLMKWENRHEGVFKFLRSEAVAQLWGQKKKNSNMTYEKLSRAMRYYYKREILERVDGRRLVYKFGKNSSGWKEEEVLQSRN
# Outline: as §1
# CRX = CRX (Homo sapiens, UniProt O43186 1-299); conditions: protein: recombinant; tags: N-terminal GST; dsDNA, one strand shown
# Outline: as §1
# ETV1 = ETV1 (Homo sapiens, UniProt P50549 1-477); conditions: protein: recombinant; tags: N-terminal GST; dsDNA, one strand shown
# Outline: as §1
# ETV5, sequence (P41161 whole entry): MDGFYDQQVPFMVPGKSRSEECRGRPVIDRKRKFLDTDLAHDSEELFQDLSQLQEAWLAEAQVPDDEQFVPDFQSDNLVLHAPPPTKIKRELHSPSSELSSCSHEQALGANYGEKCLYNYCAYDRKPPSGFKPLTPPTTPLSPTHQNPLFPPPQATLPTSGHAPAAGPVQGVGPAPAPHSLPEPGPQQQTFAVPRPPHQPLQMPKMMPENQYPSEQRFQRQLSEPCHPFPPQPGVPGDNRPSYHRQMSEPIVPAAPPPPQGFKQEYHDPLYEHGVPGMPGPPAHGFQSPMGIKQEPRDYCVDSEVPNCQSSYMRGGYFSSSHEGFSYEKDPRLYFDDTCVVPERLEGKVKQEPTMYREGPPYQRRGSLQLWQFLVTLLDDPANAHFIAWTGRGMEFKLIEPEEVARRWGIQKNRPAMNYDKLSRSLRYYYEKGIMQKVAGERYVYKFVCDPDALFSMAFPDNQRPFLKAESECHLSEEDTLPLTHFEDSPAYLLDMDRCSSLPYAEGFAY
# CRX, sequence (O43186 whole entry): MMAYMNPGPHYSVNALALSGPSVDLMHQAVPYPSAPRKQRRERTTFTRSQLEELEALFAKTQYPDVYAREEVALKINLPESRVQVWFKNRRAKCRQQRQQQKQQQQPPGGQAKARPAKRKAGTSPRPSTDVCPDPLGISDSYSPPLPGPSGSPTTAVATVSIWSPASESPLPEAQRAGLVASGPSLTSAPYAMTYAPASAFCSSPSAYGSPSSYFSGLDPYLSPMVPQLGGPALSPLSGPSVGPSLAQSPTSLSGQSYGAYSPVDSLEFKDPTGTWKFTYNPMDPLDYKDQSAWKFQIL
# HSF1, sequence (Q00613 whole entry): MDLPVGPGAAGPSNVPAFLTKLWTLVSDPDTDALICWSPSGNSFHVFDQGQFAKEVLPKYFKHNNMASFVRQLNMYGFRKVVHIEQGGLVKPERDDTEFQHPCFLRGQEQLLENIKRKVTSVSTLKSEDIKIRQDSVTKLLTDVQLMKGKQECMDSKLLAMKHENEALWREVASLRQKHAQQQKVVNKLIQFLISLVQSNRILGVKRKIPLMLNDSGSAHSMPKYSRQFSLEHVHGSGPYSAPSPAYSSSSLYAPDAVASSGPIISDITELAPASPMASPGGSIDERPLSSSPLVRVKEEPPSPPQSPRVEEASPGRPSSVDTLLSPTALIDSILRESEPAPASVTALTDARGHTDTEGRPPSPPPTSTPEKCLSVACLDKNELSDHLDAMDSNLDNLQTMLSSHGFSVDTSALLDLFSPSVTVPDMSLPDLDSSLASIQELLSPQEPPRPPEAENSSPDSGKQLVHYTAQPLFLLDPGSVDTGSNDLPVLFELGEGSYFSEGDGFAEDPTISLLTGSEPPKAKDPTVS
# ELF4, sequence (Q99607 whole entry): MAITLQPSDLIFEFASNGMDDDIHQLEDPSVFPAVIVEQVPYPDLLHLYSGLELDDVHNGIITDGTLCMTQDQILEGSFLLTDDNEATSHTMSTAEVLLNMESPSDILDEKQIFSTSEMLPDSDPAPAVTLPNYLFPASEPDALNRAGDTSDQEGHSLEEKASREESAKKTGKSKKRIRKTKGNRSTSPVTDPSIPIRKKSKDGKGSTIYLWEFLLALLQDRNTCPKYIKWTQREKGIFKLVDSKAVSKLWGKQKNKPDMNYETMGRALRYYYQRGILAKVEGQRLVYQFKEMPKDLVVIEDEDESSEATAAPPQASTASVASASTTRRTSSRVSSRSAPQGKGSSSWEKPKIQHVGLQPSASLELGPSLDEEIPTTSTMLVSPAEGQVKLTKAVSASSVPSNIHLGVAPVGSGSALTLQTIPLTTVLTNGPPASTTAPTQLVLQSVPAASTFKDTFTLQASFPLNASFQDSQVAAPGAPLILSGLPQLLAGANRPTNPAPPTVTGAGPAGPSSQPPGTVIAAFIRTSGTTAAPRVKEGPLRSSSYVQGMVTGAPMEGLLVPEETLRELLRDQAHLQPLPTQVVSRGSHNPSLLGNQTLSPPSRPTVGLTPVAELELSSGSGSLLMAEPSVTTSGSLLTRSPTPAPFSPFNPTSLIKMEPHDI
# SPIB, sequence (Q01892 whole entry): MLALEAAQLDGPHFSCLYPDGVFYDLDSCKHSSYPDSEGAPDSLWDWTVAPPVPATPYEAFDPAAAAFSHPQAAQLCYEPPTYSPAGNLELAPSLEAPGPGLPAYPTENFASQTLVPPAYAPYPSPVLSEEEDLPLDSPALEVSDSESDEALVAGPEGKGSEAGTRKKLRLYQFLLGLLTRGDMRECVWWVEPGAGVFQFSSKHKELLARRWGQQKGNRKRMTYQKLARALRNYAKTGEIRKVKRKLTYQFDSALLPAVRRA
# ETV1, sequence (P50549 whole entry): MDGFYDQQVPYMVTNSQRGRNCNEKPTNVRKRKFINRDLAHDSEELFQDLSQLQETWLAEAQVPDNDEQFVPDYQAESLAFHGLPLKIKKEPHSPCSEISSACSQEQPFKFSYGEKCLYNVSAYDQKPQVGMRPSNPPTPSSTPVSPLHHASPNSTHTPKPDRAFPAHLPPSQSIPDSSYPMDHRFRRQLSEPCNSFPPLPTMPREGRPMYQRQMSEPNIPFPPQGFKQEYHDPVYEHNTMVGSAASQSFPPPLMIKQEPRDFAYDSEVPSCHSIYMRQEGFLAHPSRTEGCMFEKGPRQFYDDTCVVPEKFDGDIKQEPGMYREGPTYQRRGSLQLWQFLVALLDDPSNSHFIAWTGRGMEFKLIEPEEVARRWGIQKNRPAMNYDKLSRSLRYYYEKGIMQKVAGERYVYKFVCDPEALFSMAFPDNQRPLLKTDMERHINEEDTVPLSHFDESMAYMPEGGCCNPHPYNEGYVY
# ELF1, sequence (P32519 whole entry): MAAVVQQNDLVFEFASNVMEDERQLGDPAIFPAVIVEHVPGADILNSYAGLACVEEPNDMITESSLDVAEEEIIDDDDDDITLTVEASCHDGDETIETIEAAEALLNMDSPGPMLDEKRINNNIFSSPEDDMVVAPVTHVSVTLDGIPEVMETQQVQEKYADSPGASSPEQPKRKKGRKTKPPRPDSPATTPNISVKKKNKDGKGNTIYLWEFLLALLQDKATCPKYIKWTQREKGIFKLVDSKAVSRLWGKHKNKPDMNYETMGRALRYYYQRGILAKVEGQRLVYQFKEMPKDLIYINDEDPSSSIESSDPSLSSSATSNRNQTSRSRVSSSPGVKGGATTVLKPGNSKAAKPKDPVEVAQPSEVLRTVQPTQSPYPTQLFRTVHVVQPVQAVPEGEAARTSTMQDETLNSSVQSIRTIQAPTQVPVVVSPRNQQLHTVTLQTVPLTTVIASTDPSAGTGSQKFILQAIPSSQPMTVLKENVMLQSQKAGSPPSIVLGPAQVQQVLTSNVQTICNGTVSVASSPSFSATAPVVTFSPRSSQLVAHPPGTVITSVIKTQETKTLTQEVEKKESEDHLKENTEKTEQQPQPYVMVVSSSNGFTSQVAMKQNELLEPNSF
sequence,measurement,setting,value
CACTTC,binding signal,FLI1,"3.41 fold enrichment (6-mer frequency, TF over GST control)"
same,binding signal,ELK1,"3.77 fold enrichment (6-mer frequency, TF over GST control)"
same,binding signal,GABPA,"3.25 fold enrichment (6-mer frequency, TF over GST control)"
same,binding signal,ERG,"4.19 fold enrichment (6-mer frequency, TF over GST control)"
same,binding signal,ELF1,"3.41 fold enrichment (6-mer frequency, TF over GST control)"
same,binding signal,EHF,"3.63 fold enrichment (6-mer frequency, TF over GST control)"
same,binding signal,SPI1,"5.56 fold enrichment (6-mer frequency, TF over GST control)"
same,binding signal,SPIB,"3.54 fold enrichment (6-mer frequency, TF over GST control)"
same,binding signal,ELK3,"3.97 fold enrichment (6-mer frequency, TF over GST control)"
same,binding signal,FEV,"5.06 fold enrichment (6-mer frequency, TF over GST control)"
same,binding signal,ETV5,"3.62 fold enrichment (6-mer frequency, TF over GST control)"
same,binding signal,HSF1,"1.3 fold enrichment (6-mer frequency, TF over GST control)"
same,binding signal,SPIC,"3.53 fold enrichment (6-mer frequency, TF over GST control)"
same,binding signal,ELF4,"3.48 fold enrichment (6-mer frequency, TF over GST control)"
same,binding signal,ELK4,"3.01 fold enrichment (6-mer frequency, TF over GST control)"
same,binding signal,ETV2,"3.4 fold enrichment (6-mer frequency, TF over GST control)"
same,binding signal,ELF3,"3.05 fold enrichment (6-mer frequency, TF over GST control)"
same,binding signal,CRX,"1.07 fold enrichment (6-mer frequency, TF over GST control)"
same,binding signal,ETV1,"3.73 fold enrichment (6-mer frequency, TF over GST control)"
